Source: PubChem BioAssay (National Center for Advancing Translational Sciences (NCATS))
Most compounds without a hit are left out; they make up all but 3.3% or so of the library.
Vaccinia Venus – inhibitors of vaccinia virus (Venus reporter). Vaccinia virus Venus reporter expression, fluorescence. Potency, µM (series often up to 36.5 µM), inactives show at the highest dose activity change, negative = inhibition, most hits filed as inhibitors. 0.46% of 330,000 active. AID 720580; calls by dose curve; tested in A549 cells; note: nearly all actives have a fitted effect of over 30% in size
HCV inhibitor – HCV inhibition | Huh7.5.1 HCVcc-Cre infection, luciferase reporter, 44 h | Potency, µM (series often up to 41.8 µM), inactives show at the top dose activity change, negative = inhibition, actives largely listed as inhibitors | AID 651820 | 3.4% of 340,000 active; active = well fitted inhibition curve with a large enough effect; inconclusive = small, poorly fitted or top-dose-only effect, or another doubt; inactive = no such curve, though single readings can be large or run the other way
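Infectious HCVcc-Cre (~0.5 moi) was added to cells just after compound, with cells seeded 4 h earlier at 1,000 per well. Luciferase activity after 44 h culture reported infection; substrate was incubated 15 min at room temperature before reading.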
Vaccinia mCherry – vaccinia inhibition (mCherry reporter); Vaccinia virus mCherry reporter infection, fluorescence; Potency, µM (titrated, usually from 36.5 µM), without a hit: top-dose activity change, negative = inhibition, most hits filed as inhibitors; 0.63% of 310,000 active; AID 720579; calls by dose curve; tested in A549 cells; note: nearly all actives have a fitted effect of over 35% in size
Active calls of the source: *; i = inactive; ? = inconclusive; nt = not tested or not shown; [ ] = dose if it differs, or a comment. % is set by controls: 0 for no effect and ±100 for the full control effect; potency is the fitted concentration of half-maximal effect.

SMILES	Vaccinia Venus	HCV inhibitor	Vaccinia mCherry
Cc1ccc(NC(=O)CSc2nc3c(sc4ccccc43)c(=O)n2CCCC(=O)NC2CCCC2)cc1C	-7.2%	nt	-1.6%
Nc1ccn([C@@H]2O[C@H](CNCc3cnc(N4CCOCC4)nc3)[C@@H](O)[C@H]2O)c(=O)n1	-5.1%	nt	i
O=C(c1ccc(S(=O)(=O)N2CCCCC2)cc1)N1CCN(Cc2ccc3c(c2)OCO3)CC1	-17.1%	?	i
Cc1nn(-c2ccccc2)c(C)c1NC(=O)COC(=O)c1ccc(O)cc1O	8.9%	-15.5%	-5.0%
CCCCNC(=O)CCn1nc(-c2ccc(C)cc2)c2ccccc2c1=O	nt	-17.4%	nt
COc1cc(OC)c(OC)cc1CN1CCN(Cc2cccc(F)c2)CC1	nt	-8.8%	nt
CCN1C/C(=C/c2ccc(N3CCOCC3)cc2)C(=O)/C(=C/c2ccc(N3CCOCC3)cc2)C1	55.5%	?	11.2µM*
CC1CC[C@@]2(C(=O)O)CC[C@]3(C)C(=CCC4[C@@]5(C)CCC(O)C(C)(C)C5CC[C@@]43C)C2C1C (stereo partly drawn)	46.2%	nt	42.0%
Cn1c2c(c(=O)n(C)c1=O)C(c1ccccc1OC(F)F)C1=C(CCCC1=O)N2 (stereo not drawn)	nt	2.82µM*	nt
COC(=O)c1ccc(Nc2ncnc3c2cnn3C)cc1	-4.5%	nt	-10.4%
CC(=O)N/C(=C\c1ccc(F)cc1)C(=O)OCc1ccccc1	-9.8%	17.9%	-5.2%
Cc1ccc(-c2cn3c(n2)sc2cc(C(=O)NCCCN4CCCCC4)ccc23)cc1	8.91µM*	nt	11.2µM*
Cc1ccc(NC(=O)COc2cccc(-n3cnnn3)c2)cc1S(=O)(=O)N1CCOCC1	nt	11.2µM*	nt
O=C(CCN1C(=O)/C(=C/c2ccccc2F)SC1=S)Nc1cccnc1	-9.1%	11.8%	i
Cc1ccc(-c2c(C(=O)N/N=C/C3CC=CCC3)nnn2-c2nonc2N)cc1 (stereo not drawn)	nt	-5.0%	nt
CC(=O)N1c2ccc(C)cc2Sc2c1ccc1ccccc21	-7.0%	-9.9%	-17.0%
CN(C)c1ccc(/C=C/c2ccnc3ccc(I)cc23)cc1	24.8%	nt	-19.8%
COC(=O)c1ccccc1NC(=O)CSc1nc2sc3c(c2c(=O)[nH]1)CCCC3	-7.3%[7.34 µM]	nt	4.4%[7.34 µM]
Cc1ccc(-c2nn3c(-c4ccccc4C)nnc3c3ccccc23)cc1	-17.1%	nt	-23.2%
CC1CCC2(CC1)NC(=O)N(CC(=O)Nc1cccc(S(=O)(=O)N3CCOCC3)c1)C2=O (stereo not drawn)	-3.6%[7.34 µM]	-17.3%	-0.2%[7.34 µM]
CCCCCCCn1c2c(c(=N)c3c1CCC3)CCCC2	?	4.47µM*	?
COc1ccccc1N1CC(C(=O)Nc2ccc(S(=O)(=O)N3CCCC3)cc2)CC1=O (stereo not drawn)	2.8%	-0.9%	i
CC(=O)c1ccc(NS(=O)(=O)c2ccc(-n3cccn3)cc2)cc1	-5.2%	nt	-5.2%
COc1ccc(OCC(=O)Nc2ccc3c(c2)nc(CCN2CCN(C)CC2)n3C)cc1	-7.2%	18.2%	-16.6%
COc1cc2c(cc1OC)C(C)N(C(=O)c1cccs1)CC2 (stereo not drawn)	-10.4%	?	-25.6%
SMILES	Vaccinia Venus	HCV inhibitor	Vaccinia mCherry
O=C(Nc1ccc(Cl)cc1)C1CCN(S(=O)(=O)c2ccc(Br)s2)CC1	-14.0%	nt	-25.2%
CCn1c2ccccc2c2cc(NC(=O)CSc3nnc(-c4cccc(C)c4)o3)ccc21	-13.8%	-3.3%	nt
O=C1NC2C(O)C(O)C(O)C(O)C2c2cc3c(c(O)c21)OCO3 (stereo not drawn)	0.282µM*	?	2.24µM*
COc1ccc(CCN2C(=O)NC(NC(=O)c3ccccc3OC)(C(F)(F)F)C2=O)cc1OC (stereo not drawn)	-2.9%	nt	-11.4%
CCc1ccccc1NC(=O)COC(=O)c1c(C)nsc1NC	nt	4.47µM*	nt
CC12CCC3C(CCC4(O)CC(O)CCC34C=NO)C1(O)CCC2C1=COC(=O)C1 (stereo not drawn)	0.398µM*	2µM*	31.6µM*
Cc1c(C)n(CCN(C)C)c2ccc(C(=O)OCCN(C)C)cc12	nt	11.2µM*	nt
CCOC(=O)c1c(NC(=O)COC(=O)Cc2c[nH]c3ccccc23)sc(C(=O)N(C)C)c1C	-12.4%	14.1µM*	-18.2%
N=c1c2c(n(Cc3ccc(F)cc3)c3c1CCC3)CCC2	-29.1%	7.7%	-28.6%
CCOC(=O)c1ccccc1NC(=O)Cn1c(=O)n(-c2cccc(C)c2)c(=O)c2c1c1cc(C)ccc1n2C	-4.4%	nt	2.5%
O=C(CNC(=O)c1cccc(Br)c1)N/N=C/c1ccc[nH]1	-15.9%	3.16µM*	-18.8%
CCCCOc1cc(NCc2ccccc2)c2ncn(C(C)C)c2c1	?	11.2µM*	-28.6%
Cc1cccc(N2CCN(C(=O)CSc3nnnn3C3CC3)CC2)c1C	nt	13.3%	nt
FC(F)(F)c1cnc(NNC(=S)Nc2cccnc2)c(Cl)c1	?	?	10µM*
Cc1ccc(C)c(OCC(=O)Nc2ccc3c(c2)OCO3)c1C	?	11.2µM*	-16.1%
